An excerpt weighted towards active compounds, which were near 1.1% of everything screened.
TNF death inh = blocks TNF-alpha induced death of Jurkat FADD-/- cells; Jurkat FADD-/- TNF necroptosis rescue, ATP luminescence, 24 h; 0 = TNF only, 100 = no-TNF cells; activation (protection from cell death), % at 10 µM; 0.068% of 220,000 active; AID 463075;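 active = activation, meaning protection from cell death, of at least 50% relative to plate controls; inactive = activation below 50%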;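 note: necroptosis triggered by 40 ng/mL TNF-alpha added together with compound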
HIF activator = HIF pathway transcriptional activation; U2OS HRE-luciferase reporter, luminescence; normalized: DMSO 0%, desferrioxamine 100%; activation, % at 7.5 µM (by protocol); 0.32% of 300,000 active; AID 1910;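 active = mean activation of at least 10% of the iron chelator positive control signal, with at least half of replicates also reaching 10%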
Calb FLC = C. albicans growth modulation with fluconazole; C. albicans CaCi-2 (fluconazole-resistant clinical isolate) + fluconazole, Alamar Blue growth, 48 h; growth inhibition, % (test concentration not listed); 0.57% of 300,000 active;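 active = growth inhibition above about 58% in most replicates, limit read from the data, passing the limit was not always enough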;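 note: all wells also contain fluconazole at 8 µg/ml as a sub-toxic cotreatment; 0% = median of DMSO wells and 100% = median of geldanamycin control wells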
L929 necroptosis = L929 zVAD cell death inhibition. L929 zVAD necroptosis rescue, ATP luminescence, 24 h; with zVAD 60 µM. viability rescue, % at 10 µM. 0.38% of 220,000 active;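 active = activation, scaled between plate controls, above about 75%, limit read from the data; inactive = activation under that limit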;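 note: 0% = zVAD with DMSO and 100% = DMSO alone without zVAD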
* hit, by the source's call; / = no result given; ! = not confirmed by another sample.

SMILES	TNF death inh	HIF activator	Calb FLC	L929 necroptosis
CC(=O)c1ccc(NC(=O)c2ccc([N+](=O)[O-])o2)cc1	/	1	6	/
CCC(=O)N1CCN(c2nc3ccc(Br)cc3s2)CC1	/	12*	13	/
Cc1cc(Nc2ccccc2)cc(=O)n1C	/	41*	2	/
CCOC(=O)[C@@H]1[C@H]2COc3cc(OC)ccc3[C@@H]2N2C(=O)N(c3ccc(C(F)(F)F)cc3)C(=O)[C@]12C	/	-3	-5	/
Cc1ncc(CO)c(/C=N/Nc2ccc(C(F)(F)F)cn2)c1O	/	9.6*	59	/
Cc1ccc(-c2cc(C(=O)Nc3ccncc3)c3ccccc3n2)cc1	/	0	8	/
CC1(C)CC(=O)C(N=Nc2cc(Cl)c(Cl)c(Cl)c2)=C(O)C1	-1	0	6	0
CCn1c(CSc2nc3ccccc3s2)nnc1SCC(=O)c1ccc(Cl)cc1	-3	0	11	-1
O=C(Nc1ccccc1)Nc1cccc2nsnc12	-8	11*	0	0
O=[N+]([O-])c1ccc(CS(=O)(=O)c2ncn[nH]2)cc1	/	-5	-7	/
Cc1ccc(-c2cn(-c3ccccc3)c3[n+]2CCCS3)cc1	-9	0	99*!	-1
CC(C)(C)NC(=S)N/N=C/c1cc(Br)c(O)c(Br)c1	3	0	76*	0
CCOc1ccccc1NC(=O)COc1ccc2c(c1)OCO2	/	14*	-9	/
CCOc1cc(C(C(=O)NCC2CCCO2)N(C(=O)Cn2nnc3ccccc32)c2ccc(OC)c(OC)c2)ccc1O (centres undefined)	/	0	5	/
Cc1ccc(O)c(NC(=O)c2ccc3c(c2)C(=O)N(Cc2ccco2)C3=O)c1	/	32*	-20	/
COc1ccc(-c2cn3nc(SCC(=O)NCC4CCCO4)ccc3n2)cc1 (centres undefined)	/	19*	36	/
CN1C[C@@H]2C(c3ccccc3)C3(c4ccc(C#N)cc4)CC2(C3)[C@H]1c1ccccc1 (some centres undefined)	-4	0	-35	-1
COc1ccc(C(=O)N(CC(=O)Nc2sc(C)c(C)c2C(N)=O)C2CCCC2)cc1	/	0	17	/
NNc1ncnc2sc3c(c12)CCC3	-2	1	-12	8
N#CCC(=O)NNC(=S)NC(=O)C(c1ccccc1)c1ccccc1	2	0	-6	4
Cc1ccc2[nH]c(C(=O)N/N=C/c3ccccc3O)c(C)c2c1	/	169*	-19	/
CC(=O)NC1CCCc2c1cnn2-c1ccc(C(C)(C)C)cc1 (centres undefined)	/	1	0	/
Cc1ccc(NC(=S)N/C(=N/S(=O)(=O)c2ccccc2)c2ccccc2)cc1	0	10*	5	0
Oc1ccc2ccccc2c1N=Nc1ccccn1	-15	33*	0	29
Cn1c(=O)cc(Nc2ccccc2)[nH]c1=O	/	0	8	/
SMILES	TNF death inh	HIF activator	Calb FLC	L929 necroptosis
COc1ccc(NC(=O)c2ccc(OC(=S)N(C)c3ccc(OC)cc3)cc2)cc1	68*	-1	2	0
CCOc1ccc(NC(=O)NNC(=O)c2cc3ccccc3cc2O)cc1	/	0	86*	/
O=C(NCc1ccc(Cl)s1)C1CCC(=O)N(CCc2cccc(F)c2)C1 (centres undefined)	/	0	12	/
C/C(=N\NC(=O)c1cc(-c2cccc(OC(C)C)c2)nc2ccccc12)c1cccnc1	/	0	-17	/
COc1ccccc1CN1CCNC(=O)C1CC(=O)N(C)Cc1nc(C)cs1 (centres undefined)	/	0	0	/
CCCNC(=O)C12CCC(C)(c3nc4cc(C)c(C)cc4nc31)C2(C)C (centres undefined)	1	/	110*	3
Cc1cccc(/C=N/NC(=O)c2ccc3c(c2)OCCO3)c1O	/	28*	21	/
O=C1C=C(c2ccccc2)C[C@H](c2cccs2)[C@H]1n1nnc([N+](=O)[O-])n1	2	-3	0	0
CN1/C(=C\C(=O)c2cccs2)Sc2ccccc21	-7	1	4	1
O=S(=O)(Nc1nc2ccccc2s1)c1ccc(Br)s1	1	0	89*	-1
O=C(c1ccc2c(c1)OCO2)N1CCC2(CC1)Oc1ccc(F)cc1C(=O)C21CC(c2ccccc2)=NO1 (centres undefined)	4	0	77*	-1
CCOc1ccc(-n2c(-c3ccc(OC)cc3)c[n+]3c2CCCCC3)cc1	-4	0	110*	0
CCCc1ccc(C(=O)NNC(=O)c2ccc(Cl)cc2)cc1	-3	0	3	1

Screens (PubChem BioAssay)
